Screens: PubChem, Broad Institute
ID4 SMM = ID4 (human) binding | P47928 | small molecule microarray, Flag-ID4 binding, fluorescence F/B | actives 1.2% (n = 31,000) | calls only; call rule not given here;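 further: a binder raises fluorescence above local background on the spot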
STK33 inh = inhibitors of human STK33 kinase. ADP-Glo luminescence, MBP substrate. Q9BYT3. inhibition, % at 12.5 µM. actives 0.44% (n = 27,000). AID 2322; in the data active means inhibition above about 20%; inconclusive means no clear call, values can overlap the other calls
Target sequence (Q9BYT3 whole entry, looked up): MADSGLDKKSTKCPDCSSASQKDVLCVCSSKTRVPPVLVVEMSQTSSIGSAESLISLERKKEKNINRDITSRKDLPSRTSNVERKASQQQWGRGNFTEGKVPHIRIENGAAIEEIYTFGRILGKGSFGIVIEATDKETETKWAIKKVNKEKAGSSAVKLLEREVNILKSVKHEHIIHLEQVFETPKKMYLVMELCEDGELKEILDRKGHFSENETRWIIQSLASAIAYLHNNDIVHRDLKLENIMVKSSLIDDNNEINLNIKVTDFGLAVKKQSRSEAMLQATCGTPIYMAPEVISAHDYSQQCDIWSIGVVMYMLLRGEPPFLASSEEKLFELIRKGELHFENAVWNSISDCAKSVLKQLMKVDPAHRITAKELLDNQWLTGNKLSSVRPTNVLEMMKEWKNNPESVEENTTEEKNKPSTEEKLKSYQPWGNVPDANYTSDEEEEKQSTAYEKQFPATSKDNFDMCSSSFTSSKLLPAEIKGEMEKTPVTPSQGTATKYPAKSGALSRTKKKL
mut p53 react = restores mutant p53 pathway signaling in SW480 cells; actives 1.5% (n = 28,000); activation, % at 9.98 µM; SW480 PUMA-promoter luciferase, p53 mutant reactivation; AID 624151; in the data active means activation above about 52%; inconclusive means no clear call, values can overlap the other calls
The depositor's hits bear a star; i = inactive; u = inconclusive; x = no result shown; + = active, no number. A selection: hits, their analogues and other compounds. The true share with any hit is near 2%.

SMILES	ID4 SMM	STK33 inh	mut p53 react
C/C=C(/C)C(=O)O[C@H]1[C@H](OC(=O)/C=C/c2ccccc2)[C@@]23C(CC1(C)C)[C@]1(CCC4[C@@]5(C)CC[C@H](O[C@@H]6O[C@H](C(=O)O)[C@@H](O)[C@H](O[C@@H]7O[C@H](CO)[C@H](O)[C@H](O)[C@H]7O[C@@H]7O[C@@H](C)[C@H](O)[C@@H](O)[C@H]7O[C@@H]7OC[C@](O)(CO)[C@H]7O)[C@H]6O[C@@H]6O[C@H](CO)[C@H](O)[C@H](O)[C@H]6O)C(C)(C)C5CC[C@@]4(C)[C@]1(C)C[C@H]2O)O[C@H]3O (stereo partly specified)	x	-2	x
O=C1O[C@H](c2ccccc2)[C@H](c2ccccc2)N2[C@H]1[C@@H](C(=O)O)[C@]1(C(=O)Nc3ccc(C#CC4(O)CCCCCC4)cc31)[C@H]2c1ccc(O)cc1	i	4	x
O=C(Cn1c2ccccc2n2nc(-c3cccs3)nc12)c1ccc(Cl)cc1	i	7	-37
Cc1nn(C)c(C)c1/C=C/C(=O)C(C)(C)C	i	x	2
COc1ccc(-c2noc(CN(C(=O)c3ccc(C)c([N+](=O)[O-])c3)C(C)C)n2)cc1	i	-3	-7
O=c1c(-c2ccccc2)[n+]([O-])c2ccccc2n1OCc1ccccc1	i	x	-5
O=C(NC(=S)NCc1cccnc1)c1ccc(-c2cccc(Cl)c2Cl)o1	i	6	61*
COc1cccc(-c2ccc3c(c2)O[C@H](CN(C)C(C)=O)[C@@H](C)CN([C@@H](C)CO)S3(=O)=O)c1	x	x	-3
Cc1ccc(-c2nnc3c4ccccc4c(C)nn23)cc1S(=O)(=O)NC1CCCCC1	i	6	-11
O=C(CSc1nnnn1-c1ccccc1)Nc1cccc(C(=O)O)c1	i	0	-8
NC(=O)c1c(NC(=O)CSc2ncn[nH]2)sc2c1CCC2	+	7	-3
COC(=O)c1ccc(Cl)c(NC(=O)C(C)N(c2ccc(C)cc2)S(C)(=O)=O)c1 (stereo unspecified)	i	-1	0
COc1ccc(OCC(=O)Nc2ccc(-c3nc4cc(C)ccc4o3)cc2)cc1	i	-1	-45
COc1ccc(C#Cc2ccc3c(c2)[C@]2(C(=O)N3)[C@H](c3ccccc3OCCO)N3[C@H](c4ccccc4)[C@H](c4ccccc4)OC(=O)[C@H]3[C@@H]2C(=O)N2CCN(c3ncccn3)CC2)cc1	i	10	x
CC1CCc2c(sc3nc(SC(C)C(=O)Nc4ccccc4)nc(N)c23)C1 (stereo unspecified)	i	3	118*
Cc1ccc(NC(=O)CSc2nnnn2C2CC3CCC2C3)cc1 (stereo unspecified)	i	1	-4
CCc1cccc(OCC(=O)Nc2cc([N+](=O)[O-])ccc2O)c1	i	-3	74*
CCN(CC(=O)Nc1ccc(C(N)=O)cc1)S(=O)(=O)c1ccc(Br)cc1	i	6	1
Cc1ccc(NC(=O)COc2ccccc2Cl)c([N+](=O)[O-])c1	i	1	60*
Cn1nnnc1SCC(=O)Nc1ccc(I)cc1	i	-2	78*
CCOC(=O)c1c(-c2ccccc2)csc1NC(=O)Cn1cnc2ccccc2c1=O	i	2	-3
CC(=O)NNC(=O)N1Cc2ccccc2Oc2ccc(Cl)cc21	+	x	2
CCOc1c(OC)cc(Cl)cc1C1NC(=O)NC(C)=C1C(=O)Nc1ccccc1C(=O)OC (stereo unspecified)	i	0	7
COc1ccc(OCC(=O)Nc2ccc(OC)cc2[N+](=O)[O-])cc1	i	-1	98*
C[C@H]1CN([C@@H](C)CO)S(=O)(=O)c2ccc(-c3ccc(C#N)cc3)cc2O[C@H]1CN(C)C(=O)Nc1cc(F)ccc1F	+	x	-24
SMILES	ID4 SMM	STK33 inh	mut p53 react
COc1ccc(NC(=S)NCCc2ccccc2OC)c(OC)c1	+	0	17
CCn1c(SCC(=O)Nc2c(C)cccc2C)nnc1-c1cnccn1	+	-3	-3
O=C(Nc1ccc(Cl)cc1)c1ccccc1NS(=O)(=O)c1cccc2cccnc12	i	1	-10
O=C(CSc1nnc(-c2cccnc2)n1-c1ccccc1)N1CCc2ccccc21	i	5	-10
COc1ccc(-c2cc(=O)c3ccc(OC)cc3o2)cc1	x	4	66*
CCCCn1c(SCC(N)=O)nc2c1c(=O)n(C)c(=O)n2C	i	3	-6
CN1c2ccccc2Oc2nnc(N3CCN(c4ccccc4)CC3)cc21	i	x	95*
COCCOC(=O)N1C(=O)[C@@]2(c3cc(C#Cc4ccc(OC)cc4)ccc31)[C@H](c1ccccc1OCCO)N1[C@H](c3ccccc3)[C@H](c3ccccc3)OC(=O)[C@H]1[C@@H]2C(=O)N1CCc2cc(OC)c(OC)cc2C1	x	10	x
O=S(=O)(N[C@@H]1CCCN(Cc2cccc(OCCO)c2)C1)c1cc(C(F)(F)F)ccc1Cl	x	-1	x
CN(C)c1nc(N)nc(CSc2nnnn2C)n1	i	-3	4
COc1ccc(C(=O)CSc2nnc(-c3ccc(C)cc3)n2-c2ccc(C)cc2)cc1	i	5	-1
CCc1ccccc1NC(=O)CSc1nnc(-c2ccccc2)n1C	i	-1	2
CS(=O)(=O)N(CC(=O)NC1CCCC1)c1ccc(Cl)cc1	i	-2	-1
COc1ccc(OCC(=O)Nc2cc(OC)ccc2NC(=O)c2ccco2)cc1	i	-2	-1
CN1CCN(C2=Cc3ccccc3Oc3ccc(Cl)cc32)CC1	i	-1	x
C=C(C(=O)O)C(CCCCCCO)C(=O)O (stereo unspecified)	+	-6	-5
CC(C)c1nnc(NC(=O)CC(NC(=O)c2ccccc2)c2ccccc2)s1 (stereo unspecified)	i	x	14
Cc1ccccc1C(=O)Nc1ccc(OCC(=O)O)cc1	+	0	-8
O=S(=O)(c1cccc2cnccc12)N1CCNCC1	i	x	13
COc1cc(C2c3c(oc4ccc(Cl)cc4c3=O)C(=O)N2Cc2ccco2)cc(Br)c1O (stereo unspecified)	i	0	0
COc1ccc(S(=O)(=O)N(C)C[C@@H]2Oc3ccc(NC(=O)CCCN(C)C)cc3C(=O)N([C@H](C)CO)C[C@@H]2C)cc1	i	x	2
Cc1ccc(NC(=O)CSc2n[nH]c(CC(C)C)n2)cc1	i	0	9
COC(=O)c1c(NC(=S)Nc2ccc([N+](=O)[O-])cc2OC)sc(C)c1C	i	1	0
O=C(CSc1nnc(-c2ccncc2)o1)Nc1ccccc1	i	0	31
Cc1cc(Cl)ccc1OCC(=O)Nc1cccc(NC(=O)c2ccccc2Cl)c1	i	-4	38
SMILES	ID4 SMM	STK33 inh	mut p53 react
COc1ccccc1NC(=O)C1CCCN(S(=O)(=O)c2cc(Cl)ccc2Cl)C1 (stereo unspecified)	i	-1	-9
C[N+](C)(C)CCCC[C@@H]1NC(=O)[C@H]2C[C@@H](C(=O)NCCCCCCN)[C@@H](c3ccc(O)cc3)N2C1=O	x	1	x
NC(=O)CN1CCN(CCN2C(=O)c3cccc4cccc(c34)C2=O)CC1	+	-1	75*
COc1ccc([Si](C)(C)[C@H]2[C@H](CCO)O[C@@]3(C(=O)N(Cc4cccc(NC(C)=O)c4)c4ccccc43)[C@@H]2C)cc1	i	38*	x
Cc1noc(NS(=O)(=O)c2ccc(NC(=O)C3COc4ccccc4O3)cc2)c1C (stereo unspecified)	i	0	3
Cc1cc(OCC(=O)Nc2ncn[nH]2)ccc1Cl	i	0	78*
COc1ccc(OC)c(C(=O)CSc2nnc(-c3ccco3)n2C)c1	i	-1	1
Cc1ccc(-c2nc3ccccc3[nH]2)cc1NC(=O)COc1ccc(C(C)C)cc1	i	1	1
O=C(CSc1nnnn1-c1ccccc1)Nc1ccc(Br)cc1Cl	i	-1	9
Cc1ccc(-c2cc(C(F)(F)F)n3nc(C(=O)NCc4cc(C)n(C)n4)cc3n2)cc1C	i	-5	23
C[C@@H]1CN([C@H](C)CO)S(=O)(=O)c2ccc(-c3ccc(C(=O)N(C)C)cc3)cc2O[C@@H]1CN(C)Cc1ccc2c(c1)OCO2	+	x	-15
Cc1ccc2oc(-c3cccc(NC(=O)COc4ccc(Cl)cc4)c3C)nc2c1	i	3	66*
